# “And” between values parts separate entries of the source, which are not always exact repeats. Equal entries are not always repeated. Over roughly 5,400 compounds, “IFI” has its median near 2; the highest 2% begin near 22. For the sample, the highest values were picked, then their nearest neighbours and some compounds at random.
# Assay: NOVARTIS: Inhibition Frequency Index (IFI) - the number of HTS assays where a compound showed > 50% inhibition/induction, expressed as a percentage of the number of assays in which the compound was tested.
# Assay type: functional
row,SMILES,IFI
1,C=CCN1C=CC(=Cc2sc3ccccc3[n+]2C)c2ccccc21,17.6%
2,CCc1cccc2c(C#N)cn(CC(=O)Nc3ccc(OC)cc3)c12,7.69%
3,Cc1cc(/C=C2/SC(=S)N(CC(=O)O)C2=O)c(C)n1-c1ccccc1,0%
4,Cc1cccc(C)c1NC(=O)N1CCN(C(=O)c2nc(-c3ccccc3)nc(C)c2C(=O)OC(C)C)CC1C (stereo not given),2.8%
5,O=C(NC1CC1)C1CCN(c2cccc3c2C(=O)N(C2CCCCCCC2)C3=O)CC1,5.94%
6,COc1cc(C2C(C(=O)OCC(C)C)=C(C)NC3=C2C(=O)CC(c2ccccc2)C3)cc(Br)c1O (stereo not given),4.65%
7,Clc1ccc(C[n+]2cc(-c3ccccc3)n3c2CCC3)cc1Cl,3.77%
8,COc1ccc2cc(CNCCc3cccc(Cl)c3)c(N3CCC(=O)N(CCN(C)C)CC3)nc2c1,9.73%
9,Cc1ccc(Cn2c(N3CCC(C(=O)NCc4ccccn4)CC3)nc3ccccc32)cc1,0%
10,C=CC1(C)CC23CC(C(OC(=O)c4ccccc4)c4ccnc5ccccc45)N2CCC13 (stereo not given),3.64%
11,CC[n+]1c(/C=C2\C=Cc3cc(C)ccc3N2C)ccc2cc(C)ccc21,15.4%
12,COc1ccc(Nc2nc(NN=Cc3cccc([N+](=O)[O-])c3OC)nc(Nc3ccc([N+](=O)[O-])cc3)n2)cc1,6.49%
13,CCOC(=O)c1ccc2c(c1)[n+](CC)c(/C=C/N(C)c1ccccc1)n2CC,7.41%
14,COc1ccc(C(=O)C[N+]2=C(C)c3ccc(C)n3CC2)cc1,0%
15,O=S(=O)(NCCCCNc1ccnc2cc(Cl)ccc12)c1ccc(F)cc1,1.85%
16,c1ccc(CSc2nc3ccncc3[nH]2)cc1,0%
17,Cc1occc1C(=O)NN=C/C(Cl)=C/c1ccccc1,7.69%
18,CC1=C(C(=O)Nc2ccccn2)C(c2ccc(O)cc2)n2ncnc2N1 (stereo not given),0%
19,CCn1c2ccccc2[n+]2c(C)cc(C)nc12,7.14%
20,O=C(c1ccc2nc(N3CCCCC3)sc2c1)N1CCN(Cc2ccc3c(c2)OCO3)CC1,2.86%

row,SMILES,IFI
1,c1ccc(CSc2nnc3c(n2)[nH]c2ccccc23)cc1,0% and 3.82%
2,CCOC(=O)c1c(-c2ccc3c(c2)OCO3)[nH]c2cc(OC)ccc2c1=O,0%
3,COc1cccc(CNc2ncnc3sc(C(=O)NCC4COCCO4)c(C)c23)c1OC (stereo not given),1%
4,CC(=O)N(Cc1ccc(F)cc1)C1=C(NCCc2ccccc2)C(=O)c2ccccc2C1=O,8.33%
5,COc1ccccc1NC1=CC(=NS(=O)(=O)c2ccccc2)c2ccccc2C1=O,21.4%
6,COc1cc2nc(NCC3CCCO3)n3nc(-c4ccccc4)nc3c2cc1OC (stereo not given),2.27%
7,CC1(C)C(=O)C2(CCCCC2)C(=O)OC1/C=C/c1ccccc1 (stereo not given),1.49%
8,CC(C)(C)NC(=O)C(c1ccc(F)cc1)N(CCCN1CCOCC1)C(=O)c1ccc(-c2ccccc2)[nH]1 (stereo not given),3.16%
9,CC(=O)Nc1ccc(NC2=CC(=NS(=O)(=O)c3ccccc3)c3ccccc3C2=O)cc1,7.69%
10,CCOc1ccc(S(=O)(=O)N=C2C=C(Nc3ccc(O)cc3)C(=O)c3ccccc32)cc1,15.4%
11,NS(=O)(=O)c1ccc(CCNC(=O)/C=C/c2ccc3c(c2)OCO3)cc1,0%
12,CC(=O)N(Cc1ccc(F)cc1)C1=C(NCc2ccccc2)C(=O)c2ccccc2C1=O,23.1%
13,CNC1=C(N(Cc2ccc(Cl)c(Cl)c2)C(C)=O)C(=O)c2ccccc2C1=O,14.3%
14,CCCCOc1cccc(C(=O)N(Cc2cccs2)c2ccc(OC)cc2)c1,0%
15,COc1cccc(N2C(=O)/C(=C/c3cccnc3)SC2=S)c1,0%
16,CCOc1ccc(NC(=O)C2c3ccccc3C(=O)N(CC(C)C)C2c2cccs2)cc1 (stereo not given),6.25%
17,O=C(C1=C(O)C(=O)N(CCCn2ccnc2)C1c1ccccc1[N+](=O)[O-])c1ccccc1 (stereo not given),0%
18,Cc1ccnc(Nc2nc(-c3ccccn3)cs2)c1,24.6%
19,CCN1C(=Cc2sc3cc(NC(C)=O)ccc3[n+]2CC)C=Cc2cc(C)ccc21,7.69%
20,COc1ccccc1CN1CCc2nc(-c3cnccn3)sc2C1,9.86%

row,SMILES,IFI
1,N#CC(c1ccc(C(F)(F)F)cc1)c1ccc2c(C(F)(F)F)cc(C(F)(F)F)nc2n1 (stereo not given),26.3%
2,NCCC(=O)N1CC(c2ccccc2)c2ccccc2C1CN1CCCCC1 (stereo not given),4.22%
3,CC(C)(C)OCCN(CC(O)CN(Cc1ccccc1)C(=O)NC(c1ccccc1)c1ccccc1)S(=O)(=O)c1ccccc1 (stereo not given),0.935%
4,OC1(c2ccc3ccccc3c2)c2c(c3ccccc3c3ccccc23)C2=NCCN21 (stereo not given),3.25%
5,c1ccc(CSc2scnc2[P+](c2ccccc2)(c2ccccc2)c2ccccc2)cc1,27.8%
6,COc1ccccc1NC1=CC(=NS(=O)(=O)c2ccc(F)cc2)c2ccccc2C1=O,15.4%
7,Cc1ccc(-c2cc(-c3cc(Cl)ccc3O)on2)cc1,0%
8,O=C(CN(CCN1CCOCC1)S(=O)(=O)c1ccccn1)N1CCN(C(c2ccccc2)c2ccccc2)CC1,0%
9,O=C(NN=Cc1ccc(O)cc1O)c1ccncc1,2.73%
10,O=S(=O)(Nc1cc(Sc2nc[nH]n2)c(O)c2ccccc12)c1ccc(F)cc1,23.1%
11,CCOC(=O)c1c(N=Cc2cccc(OC)c2O)sc2c1CCN(C)C2,0%
12,O=C1C(Nc2ccc(O)cc2)=CC(=NS(=O)(=O)c2cccs2)c2ccccc21,23.1%
13,CCN1/C(=C\C=C2/SC(=S)N(c3ccccc3)C2=O)C(C)(C)c2cc(-c3ccccc3)ccc21,25%
14,COc1ccc(C2Nc3ccc4ccccc4c3C3=C2C(=O)CC(C)(C)C3)cc1Br (stereo not given),0%
15,Oc1ccc(-c2ccnc3cc(Cl)ccc23)cc1CNCC1(O)CCCCC1,2.59%
16,Cc1onc(-c2ccccc2)c1C(=O)N1CCC(CNc2c(-c3ccc(F)cc3)nc3ccccn23)CC1,5.56%
17,CC[n+]1c(/C=C/N(C)c2ccccc2)n(-c2ccccc2)c2ccc(-c3nc4ccccc4s3)cc21,29.2%
18,COc1ccc([N+](=O)[O-])cc1NC(=O)C(C)Nc1ccc(N(C)C)cc1 (stereo not given),6.25%
19,CCN1C(=Cc2ccc3c4ccoc4ccc3[n+]2CC)C=Cc2c1ccc1occc21,28.6%
20,COc1cc2c(OC3OCC(OC)C(OC)C3O)c3c(c(-c4ccc5c(c4)OCO5)c2cc1OC)C(=O)OC3 (stereo not given),27.7%

# Source: ChEMBL document CHEMBL1156829
